# An excerpt weighted towards active compounds, which were near 7.5% of everything screened.
# ELG1 genotoxic – inducers of genotoxicity in HEK293T ELG1-luciferase cells | HEK293T ELG1-luciferase reporter, luminescence, 16 h | Potency, µM (doses to about 46 µM), for the others: at the highest dose activity change, positive = activation, actives largely listed as activators | 1.3% of 330,000 active | AID 504466; further: % of control where 0% means no effect; nearly all actives have a fitted effect of over 60% in size
#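 16 hr compound incubation (37 °C, 5% CO2) of HEK293T cells carrying luciferase-tagged ELG1; luciferase then measured by ONE-Glo luminescence after 30 min at RT.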
# SMN2 splice up – enhancers of SMN2 splice variant expression; HEK293 SMN2-luciferase splicing reporter, luminescence, 30-36 h; Potency, µM (titrated, usually from 46.1 µM), for inactives: at the top dose activity change, positive = activation, actives largely listed as activators; 2.8% of 210,000 active; AID 1458; further: % of control where 0% means no effect; nearly all actives have a fitted effect of over 55% in size
#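 HEK293 cells carry an SMN2 […]–luciferase reporter in which exon 7 inclusion puts luciferase in frame. Cells were plated 10-12 h before compound addition, then incubated 30-36 h at 37C. ONE-Glo luminescence was read; sodium butyrate at 4.5 mM final served as control.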
# NPC1 prom act – NPC1 promoter activation; Huh7 NPC1 promoter luciferase reporter, 24 h; Potency, µM (series often up to 9.22 µM), for inactives: at the highest dose activation, actives largely listed as activators; 2.4% of 320,000 active; AID 485313; further: % of control where 0% means no effect; nearly all actives have a fitted effect of over 60% in size
#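 Luciferase expression driven by the NPC1 promoter was measured in stably transfected Huh7 cells after a 24 h compound incubation, using a luciferase reagent and a luminescence read.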
# Luc counter – counter-screen: inhibitors of Kinase-Glo firefly luciferase; Q27757; Kinase-Glo luciferase, ATP luminescence, 8 min; Potency, µM (top dose mostly 38.3 µM), without a hit: at the top dose activity change, negative = inhibition, usual class: inhibitors; 0.28% of 200,000 active; AID 1379; further: on the % scale 0 is the no-effect control and ±100 the full control effect; nearly all actives have a fitted effect of over 60% in size
#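 Light output from Kinase-Glo luciferase with luciferin and 10 uM ATP in 50 mM imidazole pH 7.2, KCl, MgCl2, Tween 20, BSA; compound pin-delivered, 8-min ambient incubation, then luminescence read.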
# FLuc modulator – firefly luciferase modulation, counter-screen for miR-21 project. P08659. purified FLuc, Km substrates, luminescence inhibition. Potency, µM (titrated, usually from 57.5 µM), without a hit: top-dose activity change, negative = inhibition, hits mostly inhibitors. 6.9% of 360,000 active. AID 588342;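 further: plate controls were vehicle for no effect and reference inhibitor for full effect; nearly all actives have a fitted effect of over 55% in size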
# Target sequence (P08659 whole entry, looked up): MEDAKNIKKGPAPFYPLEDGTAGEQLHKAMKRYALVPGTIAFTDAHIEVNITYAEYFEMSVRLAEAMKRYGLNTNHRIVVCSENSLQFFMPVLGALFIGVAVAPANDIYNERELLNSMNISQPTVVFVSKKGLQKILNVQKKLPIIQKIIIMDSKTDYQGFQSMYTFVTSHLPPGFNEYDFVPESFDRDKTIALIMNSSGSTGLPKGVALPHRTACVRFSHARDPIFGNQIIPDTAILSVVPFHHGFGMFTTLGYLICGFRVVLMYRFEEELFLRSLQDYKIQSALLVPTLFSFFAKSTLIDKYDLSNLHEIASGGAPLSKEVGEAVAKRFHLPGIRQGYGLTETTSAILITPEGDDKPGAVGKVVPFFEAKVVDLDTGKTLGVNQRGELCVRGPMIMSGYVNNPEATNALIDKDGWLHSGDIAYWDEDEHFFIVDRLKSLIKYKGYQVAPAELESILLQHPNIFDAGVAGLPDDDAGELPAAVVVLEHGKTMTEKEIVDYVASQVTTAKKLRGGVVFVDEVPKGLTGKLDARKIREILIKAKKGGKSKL
#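 Biochemical qHTS of compounds, final roughly 60 µM downward over six points, against 10 nM purified firefly luciferase using Km concentrations of substrates (10 uM D-luciferin, 10 uM ATP) in Tris acetate pH 7.5 buffer; luminescence output.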
# Rab9 prom act – Rab9 promoter activation | Huh7 Rab9 promoter-luciferase reporter, luminescence, 24 h | Potency, µM (doses to about 9.22 µM), inactives show top-dose activation, negative = inhibition, actives largely listed as activators | 2.8% of 320,000 active; further: % of control where 0% means no effect; nearly all actives have a fitted effect of over 60% in size
#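 Promoter activation is measured as luciferase luminescence in Huh7 cells stably transfected with a Rab9 promoter–luciferase construct, following 24 h compound exposure at 37 °C and 10 min reagent incubation at ambient temperature.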
# An asterisk follows results filed as active; u = inconclusive; x = no result shown. The call rests on the fitted dose curve; in most records, active means well fitted curve in the direction sought with a large enough effect; inconclusive means small, poorly fitted or top-dose-only effect, or another doubt; inactive means no such curve, though single readings can be large; an effect the other way counts as inactive or inconclusive. Potency means the concentration at half of the fitted maximal effect.
SMILES,ELG1 genotoxic,SMN2 splice up,NPC1 prom act,Luc counter,FLuc modulator,Rab9 prom act
Cc1cccc(C)c1NC(=O)c1oc2ccc3c(c2c1C)C(=O)CC(C)(C)O3,x,x,x,x,-13%,x
Cc1ccc(/C=C/C(=O)c2ccccc2O)cc1,u,x,18%,x,1.2µM*,20%
CCN1CCN(CCCNC(=O)c2cc3c(s2)-c2c(C)cccc2OC3)CC1,x,-19%,x,x,-3%,x
COC(=O)C1CN(C(=O)COc2cccc(C)c2C)c2ccccc2O1 (stereo not given),-1%,x,-4%,x,u,-2%
COc1ccc(NC(=O)C#Cc2ccccc2)cc1,u,x,1.4µM*,x,8.5µM*,u
Cc1nc(SCC(=O)N(C)C2(C#N)CCCCC2)c2ccccc2n1,-6%,x,0%,x,24µM*,-8%
CCn1c(C)nc2cc(NC(=O)Nc3cccc(C(C)=O)c3)ccc21,-9%,x,2.8µM*,x,1.5µM*,u
O=C(O)CCc1ccc(-c2ccc(Cl)cc2)o1,u,-3%,8%,-4%,15µM*,2%
O=C(CCNC(=O)c1ccccc1Cl)Nc1cccc(S(=O)(=O)N2CCCC2)c1,1%,x,5%,x,-12%,11%
CC(C)(C)OC(=O)N1CCC[C@H]1C(=O)N/N=C/c1cccc2nccnc12,2%,x,-5%,x,17µM*,0%
Cc1cc(C)c(Cn2c(=O)n(CCCC(=O)NCc3ccc4c(c3)OCO4)c(=O)c3sccc32)c(C)c1,x,18%,x,x,4%,x
CCN1C(=O)C(Cc2nc3ccccc3c(=O)n2C)c2cc(C)ccc21 (stereo not given),x,x,x,x,4%,x
CCOc1ccc(S(=O)(=O)NCc2ccc3c(c2)CCN3C(=O)c2ccc(C)cc2)cc1,x,x,x,x,-2%,x
Cc1oc2ncn(CC(C)C)c(=O)c2c1C(=O)Nc1cccc(C(F)(F)F)c1,x,x,x,x,0%,x
COc1ccc(NC(=O)c2csc(Cc3ccc(Cl)cc3)n2)cc1,-1%,-23%,1%,0%,24µM*,-12%
Cc1cc(C)c2c(N)c(C(=O)Nc3ccccc3C(F)(F)F)sc2n1,x,x,x,x,-15%,x
CCN(CC)CCNC(=O)c1ccc(Cn2c(SCc3ccccc3)nc3cccnc32)cc1,x,x,x,x,13µM*,x
CCOC(=O)CNC(=O)CSc1nnc(NC(=O)c2ccc(S(=O)(=O)N3CCOCC3)cc2)s1,3%,x,-2%,x,u,0%
CCn1c(C(=O)Nc2ccccc2C(=O)OC)cc2sc(Cl)cc21,x,-9%,x,x,3%,x
COc1cccc(N/C=C/c2onc(C)c2[N+](=O)[O-])c1,u,u,u,0%,-3%,2.5µM*
Cc1cc(C)n2nc(C(=O)Nc3ccc4c(c3)CCC4)nc2n1,u,11µM*,u,-7%,13µM*,3.5µM*
CC(=O)Nc1nnc(SCC(=O)NC(C)(C)C)s1,-7%,-8%,17%,-5%,0%,12%
COc1cc(C2C(=O)N(C3CCCCCC3)CC(=O)N2CCC2=CCCCC2)ccc1OC(C)C (stereo not given),x,x,x,x,-3%,x
CCOC(=O)CSc1nc2c(sc3ccccc32)c(=O)n1CCc1ccccc1,x,x,x,x,5%,x
O=C(N/N=C/c1c(Cl)cccc1Cl)c1cccc(F)c1,17%,-3%,12%,-1%,-7%,24%
O=C(Nc1ccccc1)Nc1ccc2ncoc2c1,u,11µM*,u,-19%,12µM*,u
Cc1cc(C)c2nc(NC(=O)c3ccc(OCC4CCCO4)cc3)sc2c1 (stereo not given),-3%,-59%,-18%,1%,11µM*,-25%
Brc1ccc(-c2csc(NNC3=NCCCCC3)n2)cc1,-3%,x,6%,x,19µM*,-6%
O=C(Nc1cccc(-c2cn3ccccc3n2)c1)c1cccc(Cl)c1,-5%,-21%,-1%,1%,2.4µM*,18%
c1ccc(COc2ccc(CN3CCN(c4ccccn4)CC3)cc2)cc1,21µM*,19%,u,-2%,6.7µM*,2.2µM*

# Screening data deposited in PubChem BioAssay by National Center for Advancing Translational Sciences (NCATS).
